Reference: PubChem BioAssay

Test system: Human papillomavirus type 1a E7 protein (residues 1-88)
Experiment: HPV1a E7 small-molecule binders, primary screen, biochemical, small-molecule microarray, residues 1-88, 635 nm (AID 1129)
Settings: small-molecule microarray binding, fluorescence 635 nm; higher = more signal

Structure (SMILES) | composite z-score
O=C1O[C@H](c2ccccc2)[C@H](c2ccccc2)N2[C@H]1[C@@H](C(=O)N1CCN(c3ncccn3)CC1)[C@]1(C(=O)Nc3ccccc31)[C@H]2c1ccc(OCCO)cc1 | 1.19
C=CCNC(=O)[C@@H]1[C@H]2C(=O)O[C@H](c3ccccc3)[C@H](c3ccccc3)N2[C@H](c2ccc(OCCO)cc2)[C@@]12C(=O)Nc1ccccc12 | 1.22
CC(C)C[C@@H]1NC(=O)[C@@H]2C[C@H](C(=O)NCCCCCC[N+](C)(C)C)[C@H](c3ccc(O)cc3)N2C1=O | 0.922
CCCC[C@H]1OB(O)C[C@H]2C1=C(C)C[C@H]1C(=O)N(Cc3ccccc3)C(=O)[C@H]12 | 0.366
COc1ccc(C#Cc2ccc3c(c2)[C@]2(C(=O)N3)[C@H](C(=O)NC[C@H](O)c3ccccc3)[C@H]3C(=O)O[C@H](c4ccccc4)[C@H](c4ccccc4)N3[C@@H]2c2ccc(OCCO)cc2)cc1 | 0.991
COCCOC(=O)N1C(=O)[C@@]2(c3cc(C#CCNC(N)=O)ccc31)[C@H](c1ccc(O)cc1)N1[C@H](c3ccccc3)[C@H](c3ccccc3)OC(=O)[C@H]1[C@@H]2C(=O)Nc1nc2ccccc2s1 | 0.967
COC(=O)[C@@]1(Cc2ccccc2)[C@H]2c3cc(C(=O)N4CCCC4)n(Cc4ccc(C)o4)c3C[C@H]2CN1C(=O)c1ccccc1 | 1.22
COc1cc2c(cc1OC)CN(C(=O)[C@@H]1[C@H]3C(=O)O[C@H](c4ccccc4)[C@H](c4ccccc4)N3[C@H](c3ccccc3OCCO)[C@@]13C(=O)Nc1ccc(C#CCNC(N)=O)cc13)CC2 | 0.923
COC(=O)[C@@]1(Cc2ccc(OC)cc2)[C@H]2c3cc(C(=O)N(C)C)n(Cc4c(OC)[nH]cc(C)c4=O)c3C[C@H]2CN1C(=O)c1ccccc1 | 0.66
COCCOC(=O)N1C(=O)[C@@]2(c3cc(C#CCCO)ccc31)[C@H](C(=O)NC[C@H](O)c1ccccc1)[C@H]1C(=O)O[C@H](c3ccccc3)[C@H](c3ccccc3)N1[C@@H]2c1ccc(O)cc1 | 0.789
COC(=O)[C@]1(Cc2ccccc2N=[N+]=[N-])N=C(c2ccc(OCCCO)cc2)O[C@@H]1c1ccccc1N=[N+]=[N-] | 0.825
[N-]=[N+]=NCc1ccccc1[C@@H]1OC(c2ccc(OCCCO)cc2)=N[C@]1(Cc1ccccc1N=[N+]=[N-])C(=O)NCc1ccccc1 | 1.17
Cc1ccc(S[C@]2(C(=O)NC3CC3)CC(=O)N(C3CCCCC3)[C@@H]2c2ccc(CO)cc2I)cc1 | 1.21
CC(C)NC(=O)[C@@H]1c2ccccc2C(=O)N(Cc2ccccc2)[C@H]1c1ccc(CO)cc1 | 0.482
[N-]=[N+]=NCc1ccccc1[C@H]1OC(c2ccc(OCCCO)cc2)=N[C@@]1(CCS(=O)(=O)c1ccccc1)C(=O)N1CCOCC1 | 0.871
COc1cc(C(O)C2C=CC3C(=O)N(c4ccccc4)C(=O)C3N2Nc2ccc(C#N)cc2)cc(OC)c1OC (stereo not given) | 1.31
O=C1C2C=CC(C(O)c3ccc(B(O)O)cc3)N(Nc3ccccc3)C2C(=O)N1c1ccccc1 (stereo not given) | -0.935
NCCCCCCNC(=O)[C@H]1C[C@H]2C(=O)NCC(=O)N2[C@H]1c1cccc(OCCO)c1 | 0.858
COc1cccc(C(=O)O[C@H]2CC[C@]3(C)C4=C(CCC3C2(C)C)[C@]2(C)CC[C@H]([C@H](C)CCCC(C)C)[C@@]2(C)CC4)c1 (stereo not given in full) | 0.386
CCOC(=O)C[C@H]1[C@H](OC(=O)Cc2ccc3c(c2)OCO3)[C@@H](NC(=O)c2ccc(-c3ccccc3)cc2)c2cc(OCCCO)ccc2N1C(=O)c1ccccc1 | 1.06
O=C1OCCC=C[C@H]2OC34C=CCN(Cc5ccccc5)C(=O)[C@H]3N(CCCCCO)C(=O)[C@@H]4C12 (stereo not given in full) | 0.702
CS(=O)(=O)CCOC(=O)C1=CC(CCCO)=CC(c2cccs2)N(Cc2cc3c(cc2Br)OCO3)C=C1C(=O)OCCS(C)(=O)=O (stereo not given) | 1.21
O=C1O[C@@H](c2ccccc2)[C@@H](c2ccccc2)N2[C@@H](c3ccc(OCCO)cc3)[C@]3(C(=O)Nc4ccc(C#CC5=CCCCC5)cc43)[C@@H](C(=O)O)[C@H]12 | 1.01
C=CC[C@@]1(C(=O)NCC(O)CO)N=C(c2ccc(OCCCO)cc2)O[C@@H]1c1ccccc1N=[N+]=[N-] (stereo not given in full) | 1.12
NC(=O)NCC#Cc1ccc2c(c1)[C@]1(C(=O)N2)[C@H](C(=O)NC[C@H](O)c2ccccc2)[C@H]2C(=O)O[C@H](c3ccccc3)[C@H](c3ccccc3)N2[C@@H]1c1ccc(O)cc1 | 1.17
